# APOBEC3A inh: APOBEC3A ssDNA deaminase inhibitors, primary screen, selectivity assay for APOBEC3G inhibitor project, biochemical, FAM/TAMRA oligo cleavage fluorescence; actives 0.41% (n = 330,000); AID 493011, 2011; DNA dC->dU-editing enzyme APOBEC-3A (Homo sapiens), P31941; inhibition, % at 20 µM; recombinant A3A, FAM/TAMRA ssDNA deamination fluorescence;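 active = at least 40% inhibition at 20 µM here, with at most 30% in a related deaminase screen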
# Target sequence (P31941 whole entry, looked up): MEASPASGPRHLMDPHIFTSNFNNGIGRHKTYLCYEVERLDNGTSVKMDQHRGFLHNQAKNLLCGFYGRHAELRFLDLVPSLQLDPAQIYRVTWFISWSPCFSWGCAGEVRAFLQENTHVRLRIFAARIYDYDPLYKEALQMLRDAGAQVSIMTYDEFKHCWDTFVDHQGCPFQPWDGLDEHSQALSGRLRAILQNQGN
# Bfl-1 A1 inh: caspase 3/7 activation in MEF A1-2A-BIM cells, primary screen, A1 inhibitor project, cell-based, luminescence, HTS. Caspase-Glo 3/7 luminescence, 3 h; percent of clofoctol response, vehicle zero. caspase activation, % (concentration not given with the values). actives 0.066% (n = 330,000);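 active = over half of replicate activation scores above 10%, or exactly half above 10 with the replicate mean above 10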
# MIN6 prolif-1: inducers of MIN6 beta-cell proliferation, primary screen, ATP luminescence, uHTS; MIN6 cells proliferation, ATPlite luminescence, 48 h; cells starved in 0.2% serum; 100% = growth in 10% serum; proliferation, % at 10 µM; actives 0.29% (n = 330,000); AID 2380, 2010;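 active = compounds whose signal lies at least 3.5 SD above the mean of all wells on their plate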
# APOBEC3G inh: APOBEC3G DNA deaminase inhibitors, primary screen, biochemical, fluorescence, single-stranded DNA substrate, uHTS | AID 493012, 2011 | inhibition, % at 20 µM | DNA dC->dU-editing enzyme APOBEC-3G (Homo sapiens), Q9HC16 | recombinant A3G, ssDNA deamination FAM/TAMRA fluorescence | actives 0.28% (n = 330,000);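 active = inhibition of at least 40% at 20 µM, with no more than 30% in the related APOBEC3A deaminase screen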
# Target sequence (Q9HC16 whole entry, looked up): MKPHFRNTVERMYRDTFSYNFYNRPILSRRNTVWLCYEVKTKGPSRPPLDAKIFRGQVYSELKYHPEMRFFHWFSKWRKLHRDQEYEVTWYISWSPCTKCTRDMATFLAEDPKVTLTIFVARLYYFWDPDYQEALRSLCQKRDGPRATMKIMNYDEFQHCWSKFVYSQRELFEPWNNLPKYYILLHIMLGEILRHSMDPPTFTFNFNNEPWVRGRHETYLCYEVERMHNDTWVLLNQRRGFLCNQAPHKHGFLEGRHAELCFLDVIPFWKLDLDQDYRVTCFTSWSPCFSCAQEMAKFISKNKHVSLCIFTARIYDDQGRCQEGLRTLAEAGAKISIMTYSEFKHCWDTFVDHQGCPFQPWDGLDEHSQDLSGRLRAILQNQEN
# MIN6 prolif-2: inducers of beta-cell proliferation in MIN6, confirmation, MIN6 cells, mouse. shares compounds with MIN6 prolif-1. ATPlite luminescence, 48 h; cells kept in 0.2% serum; scaled between 0.2% and 10% serum. proliferation increase, % at 50 µM. 920 tested, under 10 active. AID 463095, 2010;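 active = proliferation increase above 40% at any of the four tested concentrations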
# A3A conf: APOBEC3A deaminase inhibitors, retest, confirmation, selectivity assay for APOBEC3G inhibitor project, biochemical, single concentration, fluorescence readout. shares compounds with APOBEC3A inh. recombinant A3A, ssDNA deaminase UDG fluorescence assay. inhibition, % at 20 µM. actives 63% (n = 1,400). AID 493151, 2011;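 active = inhibition reaching a set limit, 80% of the first screen's cutoff, at 20 µM in any replicate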
# UDG A3A counter: E. coli UDG inhibitors, confirmation, counter-screen for APOBEC3A inhibitor project, biochemical, single concentration, fluorescence, FAM/TAMRA oligo; shares compounds with APOBEC3A inh; 1,000 tested, under 10 active; inhibition, % at 20 µM; UDG counterscreen, FAM/TAMRA uracil oligo fluorescence; AID 504714, 2011; call rule not given here
# A number is an active result; 0 = inactive; - = no result shown. This is a sample that favours compounds with a hit; in the whole collection about 1.1% have one here.
SMILES,APOBEC3A inh,Bfl-1 A1 inh,MIN6 prolif-1,APOBEC3G inh,MIN6 prolif-2,others
O=c1oc2ccccc2c(O)c1C(c1ccccn1)c1c(O)c2ccccc2oc1=O,0,0,8.0,0,0,
CCC(CO)(C(=O)OC1C[N+]2(C)CCC1CC2)c1ccccc1 (stereo not given),56,0,0,0,-,A3A conf=70;UDG A3A counter=0
COc1ccc(C(C)=O)cc1CN1CC=C(c2ccccc2)CC1,56,0,0,0,-,A3A conf=33;UDG A3A counter=0
COc1ccc(C[C@H]2NC[C@H](O)[C@H]2OC(C)=O)cc1,0,7.5,0,0,-,
O=C(N/N=C/c1c(O)n(Cc2ccco2)c(=O)[nH]c1=O)c1ccccc1O,0,0,8.0,0,0,
CCCCC(=O)N/N=C/c1c(O)n(Cc2ccco2)c(=O)[nH]c1=O,0,0,0,0,-,
CCN(CC)C(=O)COc1cc(C)cc2oc(=O)c3c(c12)CCCC3,0,0,6.6,0,0,
CCC(=NCCN1CCOCC1)c1c(O)n(-c2ccccc2C)c(=O)[nH]c1=O,0,0,0,0,-,
COc1cc2occc2c2oc(=O)ccc12,0,0,0,0,-,
CCC1(OC(=O)c2ccccc2)CC(C)N(C)CC1C (stereo not given),0,0,7.0,0,0,
C[N+]1(C)CCN(c2ccccc2)CC1,73,0,0,0,-,A3A conf=78;UDG A3A counter=0
COC1=CC2[C@@H]3Cc4ccc(OC)c(O)c4[C@]2(CCN3C)CC1=O (stereo not given in full),0,0,0,0,-,
N#C/C=C/C#N,0,0,0,0,-,
NP(=O)(OCCCc1ccccc1)Oc1ccccc1Cl (stereo not given),0,0,0,0,-,
Cc1ccc2c(c1)C1CN(C)CCC1N2C(=O)c1cccs1 (stereo not given),0,0,0,0,-,
CC(=NCCN1CCOCC1)c1c(O)n(-c2ccccc2C)c(=O)[nH]c1=O,0,0,12,0,0,
CCOc1ccccc1N=C1SCCCN1C,47,0,0,0,-,A3A conf=73;UDG A3A counter=0
Cn1c[n+](C)cc1C(O)c1ccccc1 (stereo not given),60,0,0,0,-,A3A conf=51;UDG A3A counter=0
CC[C@H](C)[C@@H]1O[C@@]2(C=CC1C)CC1C[C@@H](CC=C(C)C(O[C@H]3CC(OC)C(O[C@H]4CC(OC)C(O)C(C)O4)C(C)O3)C(C)C=CC=C3CO[C@@H]4C(O)C(C)=C[C@@H](C(=O)O1)[C@]34O)O2 (stereo not given in full),0,0,0,0,-,
Cc1cc(O)c(CN2CCN(c3ccccc3)CC2)cc1C,0,0,0,0,-,
CC(C)(C)C(=O)c1cn(CC(=O)NCc2ccco2)c2ccccc12,59,0,0,0,-,A3A conf=46;UDG A3A counter=0
Cc1ccc(-n2c(-c3cccs3)nc3ccccc3c2=O)cc1,0,0,9.3,0,0,
C[C@]12CCC(=O)C[C@H]1CC[C@@H]1[C@@H]2CC[C@]2(C)C(=O)CC[C@@H]12,0,-,0,0,-,
Cn1c(O)c(C=NCCN2CCN(C(=O)c3ccccc3)CC2)c(=O)n(C)c1=O,0,0,9.6,0,0,
CC(Cc1ccccc1)NC(=O)/C=C/C(=O)O (stereo not given),0,0,7.3,0,0,
SMILES,APOBEC3A inh,Bfl-1 A1 inh,MIN6 prolif-1,APOBEC3G inh,MIN6 prolif-2,others
COc1ccc2c(c1)/C(=C/c1cnc[nH]1)C(=O)N2,0,0,19,0,0,
CCN(CC)C(=O)c1ccc2c(c1)C1C=CCC1C(C(=O)O)N2 (stereo not given),0,0,0,0,-,
COc1ccc(CCNC2CCCCC2)cc1,0,0,0,0,-,
Cc1c(C(c2ccc(O)cc2)c2c(O)c3ccccc3oc2=O)c(=O)n(-c2ccccc2)n1C (stereo not given),0,0,0,0,-,
C[n+]1ccc(-c2ccncc2)cc1,74,0,0,0,-,A3A conf=77;UDG A3A counter=0
c1ccc(P(c2ccccc2)c2ccccn2)cc1,0,0,5.8,0,0,
CNC(=O)O/N=C/c1nn(C(=O)C(C)(C)C)cc1Br,0,0,5.1,0,0,
CCN(CC)P(=O)(c1n(CC)cc[n+]1CC)N(CC)CC,86,0,0,0,-,A3A conf=73;UDG A3A counter=0
Cc1ccc2c(c1)C1C[N+](C)(CC(=O)c3ccc(Cl)cc3Cl)CCC1N2C(=O)c1ccc(F)cc1 (stereo not given),79,0,0,0,-,A3A conf=79;UDG A3A counter=0
C=C1C(O)[C@@H]2O[C@]3(CC[C@H](/C=C/C(C)[C@@H]4CC(C)=CC5(O[C@H](C[C@@](C)(O)C(=O)O)CCC5O)O4)O3)CC[C@H]2O[C@@H]1C(O)CC(C)[C@H]1OC2(CCCCO2)CCC1C (stereo not given in full),0,0,0,0,-,
O=C1/C(=C/c2ccccc2)C[C@@]2(O)[C@H]3Cc4ccc(O)c5c4[C@@]2(CCN3CC2CC2)C1O5 (stereo not given in full),0,-,0,0,-,
CC1=CC(=C2C(=O)NC(=O)NC2=O)C=C(C(F)(F)F)N1Cc1ccccc1,0,0,9.2,0,0,
Cn1c(O)c(C=NCCOc2ccc(Cl)cc2)c(=O)n(C)c1=O,0,0,0,0,-,
COc1cc2ccc(=O)oc2c2ccoc12,0,0,12,0,0,
CCN(CC)P(=O)(/C=C(\Cl)c1ccccc1)/C=C(\Cl)c1ccccc1,0,0,0,0,-,
CC1=CC(=C2C(=O)NC(=S)NC2=O)C=C(C(F)(F)F)N1Cc1ccccc1,0,0,0,0,-,
Nc1ncc([N+](=O)[O-])s1,0,0,0,0,-,
CC(=O)O[C@@H]1/C=C/[C@](C)(O)C[C@@H](C)C/C=C/[C@H]2[C@@H]3O[C@]3(C)[C@@H](C)[C@H]3[C@H](Cc4ccccc4)NC(=O)[C@@]312,0,6.4,0,0,-,
CCOc1c(P(=S)(N(C)C)N(C)C)c(C)nn1-c1ccccc1,42,0,0,0,-,A3A conf=0
COc1ccc(C(c2ccc(OC)cc2)C(Cl)(Cl)Cl)cc1,0,0,0,0,-,
COC(=O)C1=C(c2ccc(OC(F)(F)F)cc2)C[C@@H]2CC[C@H]1N2C(=O)N1CCOCC1,0,0,0,0,-,

# Compound activity (PubChem BioAssay)
